The source made the active and inactive calls.
What was measured:
[1] = test system: Plasmodium falciparum Sir2 (PF13_0152, Sir2A); assay: pfSir2 binders on small-molecule microarrays, primary screen, biochemical, small-molecule microarray, 635 nm fluorescence (AID 1098); settings: small-molecule microarray binding, fluorescence 635 nm; higher = more signal;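 note: score merges spot fluorescence intensity with its signal-to-noise ratio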
[2] = small-molecule microarray binders of probe aDKK1, primary screen, biochemical, biotinylated probe, 635/667 nm fluorescence (AID 1099); settings: higher = more signal;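 note: score merges 667nm spot fluorescence with signal to noise across triplicate slides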
[3] = small-molecule microarray binders of probe aCHRDL2, primary screen, biochemical, biotinylated probe, 635/667 nm fluorescence (AID 1100); settings: higher = more signal
[4] = splicing luciferase reporter signal modulators, primary screen, spliceosome inhibition project, cell-based, HEK293, splice +/- reporter (AID 1101); settings: luminescence, 24 h, higher = more signal, called active from +8 up or from −8 down;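 note: HEK293 cells carrying a splicing-competent luciferase reporter gene; test concentration not given here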
[5] = target: Fibroblast growth factor 10 (Homo sapiens) (UniProt O15520); assay: FGF10 binders on small-molecule microarrays, primary screen, biochemical, small-molecule microarray, 635 nm fluorescence (AID 1102); settings: FGF10 binding, fluorescence 635 nm, higher = more signal
[6] = test system: glycogen synthase kinase-3 (GSK3A per assay name; protocol says GSK3B); assay: GSK3 binders on small-molecule microarrays, primary screen, biochemical, small-molecule microarray, 635 nm fluorescence, GSK3A (AID 1103); settings: small-molecule microarray binding, fluorescence 635 nm; higher = more signal; note: the record names both GSK3A and GSK3B
[7] = target: Epidermal growth factor receptor (Homo sapiens) (UniProt P00533); assay: EGFR binders on small-molecule microarrays, primary screen, biochemical, small-molecule microarray, 635 nm fluorescence (AID 1104); settings: EGFR binding, higher = more signal;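 note: score merges 667 nm emission intensity with spot signal to noise over triplicate slides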
[8] = target: Follistatin-related protein 3 (Homo sapiens) (UniProt O95633); assay: FSTL3 binders on small-molecule microarrays, primary screen, biochemical, small-molecule microarray, 635 nm fluorescence (AID 1105); settings: FSTL3 binding, higher = more signal;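 note: score merges emission near 667 nm and signal to noise per printed spot across three slides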
[9] = target: Dickkopf-related protein 1 (Homo sapiens) (UniProt O94907); assay: DKK1 binders on small-molecule microarrays, primary screen, biochemical, small-molecule microarray, 635 nm fluorescence scan (AID 1106); settings: DKK1 binding, higher = more signal;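 note: score merges emission near 667 nm with signal to noise over three replicate slides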
[10] = test system: Inhibin beta A chain (activin A); assay: INHBA (activin A) binders on microarrays, primary screen, biochemical, small-molecule microarray, 635 nm fluorescence scan (AID 1107); settings: small-molecule microarray binding, higher = more signal;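 note: mouse activin A protein probed at 4.33 µg/mL on printed slides; score merges bound-protein fluorescence near 667 nm with spot signal-to-noise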
[11] = test system: Human papillomavirus type 1a protein E7 (residues 44-93); assay: HPV1a E7 fragment binders on microarrays, primary screen, biochemical, small-molecule microarray, residues 44-93, 635 nm fluorescence (AID 1108); settings: small-molecule microarray binding, fluorescence 635 nm; higher = more signal;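 note: E7 fragment applied at 1 µg/mL in TBST for 1 h at 4 C; score combines spot fluorescence with its signal to noise ratio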
[12] = modulators of HCV replicon luciferase signal, primary screen, HCV replication inhibitor project, Huh7 cells, luciferase reporter (AID 1109); settings: 48 h, higher = more signal;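 note: huh7 hepatoma cells harbouring a luciferase neomycin HCV replicon reporter; luciferase luminescence as measure of HCV replicon replication; test concentration not given here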
[13] = target: Left-right determination factor 2 (Homo sapiens) (UniProt O00292); assay: LEFTY2 binders on small-molecule microarrays, primary screen, biochemical, small-molecule microarray, 635 nm fluorescence scan (AID 1110); settings: LEFTY2 binding, higher = more signal
[14] = target: Calmodulin-1 (Homo sapiens) (UniProt P0DP23); assay: CALM1 binders on microarrays, EGTA buffer, profiling panel, biochemical, small-molecule microarray, Cy5-labelled CALM1 (AID 1111); settings: Cy5-CALM1 binding fluorescence, higher = more signal;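 note: labelled calmodulin applied in Tris saline Tween buffer holding calcium plus EGTA and DTT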
[15] = target: Calmodulin-1 (Homo sapiens) (UniProt P0DP23); assay: calcium-bound CALM1 binders on microarrays, profiling panel, artefact control for SMM control-protein annotation, biochemical, small-molecule microarray, Cy5-labelled CALM1, plus calcium (AID 1112); settings: Cy5-CALM1 binding fluorescence, higher = more signal;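 note: score merges spot fluorescence with signal to noise from triplicate slides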
[16] = small-molecule microarray binders of probe aWnt5a, primary screen, biochemical, biotinylated probe, 635/667 nm fluorescence (AID 1113); settings: higher = more signal;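 note: score merges 667 nm fluorescence intensity with signal-to-noise per printed feature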
[17] = small-molecule microarray binders of probe aShh, primary screen, biochemical, biotinylated probe, 635/667 nm fluorescence (AID 1114); settings: higher = more signal;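 note: probe is biotin-labelled aShh protein from a stem cell growth factor screen; measures binding of labelled protein to compounds printed on the slide; score merges feature fluorescence at 667 nm with signal-to-noise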
[18] = small-molecule microarray binders of probe aNog, primary screen, biochemical, biotinylated probe, 635/667 nm fluorescence (AID 1115); settings: higher = more signal;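 note: probe is biotinylated aNog protein used at 0.15 µg/mL for 1 h at 4 C; z-score combines 667 nm fluorescence of each spot with its signal to noise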
[19] = target: Torsin-1A-interacting protein 1 (Homo sapiens) (UniProt Q5JTV8); assay: LAP1 binders from COS7 cell lysate, primary screen, small-molecule microarray, 635/667 nm fluorescence (AID 1116); settings: COS7-hLAP1 lysate binding, 635 nm fluorescence, higher = more signal
[20] = target: Alpha-bungarotoxin (Bungarus multicinctus) (UniProt P60615); assay: alpha-bungarotoxin binders on microarray, profiling panel, artefact control for SMM control protein annotation, biochemical, small-molecule microarray, Alexa647 label, 635/667 nm fluorescence (AID 1117); settings: alpha-BTX-A647 binding fluorescence, higher = more signal
Sequence of Alpha-bungarotoxin (Bungarus multicinctus) (P60615 whole entry, looked up): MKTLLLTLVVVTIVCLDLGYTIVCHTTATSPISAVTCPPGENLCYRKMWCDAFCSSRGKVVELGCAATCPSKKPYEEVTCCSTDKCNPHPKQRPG

Sequence of Torsin-1A-interacting protein 1 (Homo sapiens) (Q5JTV8 whole entry, looked up): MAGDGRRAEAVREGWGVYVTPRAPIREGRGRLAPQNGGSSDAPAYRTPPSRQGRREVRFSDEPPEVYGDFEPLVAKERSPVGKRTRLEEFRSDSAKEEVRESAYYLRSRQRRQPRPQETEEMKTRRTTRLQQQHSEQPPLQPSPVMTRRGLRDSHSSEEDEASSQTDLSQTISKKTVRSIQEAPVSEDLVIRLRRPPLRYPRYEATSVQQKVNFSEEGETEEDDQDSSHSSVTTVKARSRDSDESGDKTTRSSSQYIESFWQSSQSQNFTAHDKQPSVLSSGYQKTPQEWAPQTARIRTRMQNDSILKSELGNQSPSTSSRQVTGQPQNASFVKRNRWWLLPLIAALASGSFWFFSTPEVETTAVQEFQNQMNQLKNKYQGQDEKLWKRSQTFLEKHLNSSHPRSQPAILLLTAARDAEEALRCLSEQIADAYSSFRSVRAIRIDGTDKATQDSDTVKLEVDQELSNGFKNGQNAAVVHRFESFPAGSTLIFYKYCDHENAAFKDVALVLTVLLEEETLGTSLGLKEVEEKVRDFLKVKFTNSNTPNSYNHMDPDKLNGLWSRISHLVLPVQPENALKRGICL
Sequence of Dickkopf-related protein 1 (Homo sapiens) (O94907 whole entry, looked up): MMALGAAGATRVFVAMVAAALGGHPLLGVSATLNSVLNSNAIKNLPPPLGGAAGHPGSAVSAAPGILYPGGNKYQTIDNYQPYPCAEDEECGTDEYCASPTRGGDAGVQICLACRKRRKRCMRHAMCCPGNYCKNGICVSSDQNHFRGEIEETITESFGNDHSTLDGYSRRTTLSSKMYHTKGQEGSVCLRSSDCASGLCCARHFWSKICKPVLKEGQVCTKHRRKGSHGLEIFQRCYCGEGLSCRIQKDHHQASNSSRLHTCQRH
Sequence of Left-right determination factor 2 (Homo sapiens) (O00292 whole entry, looked up): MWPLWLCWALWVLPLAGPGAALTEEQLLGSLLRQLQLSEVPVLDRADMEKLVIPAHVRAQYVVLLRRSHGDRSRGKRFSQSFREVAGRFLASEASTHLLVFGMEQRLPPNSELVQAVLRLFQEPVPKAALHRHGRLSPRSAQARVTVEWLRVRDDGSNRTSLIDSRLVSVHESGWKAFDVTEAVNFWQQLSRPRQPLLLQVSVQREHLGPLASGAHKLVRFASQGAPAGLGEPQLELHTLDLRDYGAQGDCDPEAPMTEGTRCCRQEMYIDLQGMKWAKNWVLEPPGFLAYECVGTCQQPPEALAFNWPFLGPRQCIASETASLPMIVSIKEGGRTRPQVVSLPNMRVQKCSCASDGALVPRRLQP
Sequence of Fibroblast growth factor 10 (Homo sapiens) (O15520 whole entry, looked up): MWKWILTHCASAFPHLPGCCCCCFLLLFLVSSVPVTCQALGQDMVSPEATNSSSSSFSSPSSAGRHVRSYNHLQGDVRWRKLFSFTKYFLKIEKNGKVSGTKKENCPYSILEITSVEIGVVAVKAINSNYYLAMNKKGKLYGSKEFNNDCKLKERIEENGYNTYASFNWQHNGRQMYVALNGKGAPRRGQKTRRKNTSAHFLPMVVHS
Sequence of Follistatin-related protein 3 (Homo sapiens) (O95633 whole entry, looked up): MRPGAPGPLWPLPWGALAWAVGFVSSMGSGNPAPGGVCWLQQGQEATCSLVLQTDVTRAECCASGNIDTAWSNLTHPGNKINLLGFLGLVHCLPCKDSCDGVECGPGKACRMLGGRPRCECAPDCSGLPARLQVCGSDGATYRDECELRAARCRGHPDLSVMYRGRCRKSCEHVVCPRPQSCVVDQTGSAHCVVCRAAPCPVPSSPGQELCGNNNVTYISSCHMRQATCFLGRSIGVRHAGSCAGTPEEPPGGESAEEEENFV
Sequence of Epidermal growth factor receptor (Homo sapiens) (P00533 whole entry, looked up): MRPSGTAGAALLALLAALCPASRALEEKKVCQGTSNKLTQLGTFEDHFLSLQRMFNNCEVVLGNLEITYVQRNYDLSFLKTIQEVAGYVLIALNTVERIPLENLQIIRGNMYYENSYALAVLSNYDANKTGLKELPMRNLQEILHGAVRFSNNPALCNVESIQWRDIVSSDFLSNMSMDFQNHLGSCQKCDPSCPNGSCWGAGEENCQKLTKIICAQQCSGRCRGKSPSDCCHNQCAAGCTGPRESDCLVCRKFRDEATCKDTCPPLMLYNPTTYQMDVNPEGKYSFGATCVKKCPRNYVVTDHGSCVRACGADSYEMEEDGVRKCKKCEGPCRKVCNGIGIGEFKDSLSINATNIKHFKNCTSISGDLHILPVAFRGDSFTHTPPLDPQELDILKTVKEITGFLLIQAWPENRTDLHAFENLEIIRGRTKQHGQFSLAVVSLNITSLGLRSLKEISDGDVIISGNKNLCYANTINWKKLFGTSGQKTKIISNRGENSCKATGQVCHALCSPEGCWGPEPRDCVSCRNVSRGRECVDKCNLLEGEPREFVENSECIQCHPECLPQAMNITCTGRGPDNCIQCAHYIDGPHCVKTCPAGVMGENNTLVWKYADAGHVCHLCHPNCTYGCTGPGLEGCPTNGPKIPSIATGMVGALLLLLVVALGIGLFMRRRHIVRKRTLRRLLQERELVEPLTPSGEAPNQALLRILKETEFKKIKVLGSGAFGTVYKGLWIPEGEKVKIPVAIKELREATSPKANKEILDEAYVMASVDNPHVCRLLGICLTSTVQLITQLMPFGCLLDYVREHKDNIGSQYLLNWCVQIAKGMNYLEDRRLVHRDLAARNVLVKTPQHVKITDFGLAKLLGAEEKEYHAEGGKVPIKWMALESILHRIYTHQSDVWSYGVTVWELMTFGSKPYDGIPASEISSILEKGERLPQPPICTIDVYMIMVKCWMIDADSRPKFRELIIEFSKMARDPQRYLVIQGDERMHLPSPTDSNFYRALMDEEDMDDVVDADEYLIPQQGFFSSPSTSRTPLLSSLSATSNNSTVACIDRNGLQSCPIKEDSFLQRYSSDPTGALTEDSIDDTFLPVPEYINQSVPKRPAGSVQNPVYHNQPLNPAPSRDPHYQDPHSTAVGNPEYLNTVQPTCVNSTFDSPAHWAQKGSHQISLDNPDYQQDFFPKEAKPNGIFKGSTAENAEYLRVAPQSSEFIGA

| SMILES | composite z-score [1] | composite z-score [2] | composite z-score [3] | z-score [4] | composite z-score [5] | composite z-score [6] | composite z-score [7] | composite z-score [8] | composite z-score [9] | composite z-score [10] | composite z-score [11] | z-score [12] | composite z-score [13] | composite z-score [14] | composite z-score [15] | composite z-score [16] | composite z-score [17] | composite z-score [18] | composite z-score [19] | composite z-score [20] |
| --- | --- | --- | --- | --- | --- | --- | --- | --- | --- | --- | --- | --- | --- | --- | --- | --- | --- | --- | --- | --- |
| O=C(C=C(CC(O)c1cccc(Cl)c1)OCCF)OCCF (stereo not given) | 1.87 | 0.558 | 0.913 | -0.985 (inactive) | -0.357 | -0.571 | -0.737 | -0.863 | -0.735 | 1.31 | -2.46 | -0.641 | -0.492 | -0.277 | 0.896 | -0.0678 | 0.0278 | 0.0014 | 0.516 | 0.392 |
| NC(=O)[C@H]1[C@@H]2C(=O)O[C@@H](c3ccccc3)[C@@H](c3ccccc3)N2[C@@H](c2ccc(O)cc2)[C@]12C(=O)Nc1ccc(C#CC3(O)CCCCCC3)cc12 | 1.37 | 0.156 | 0.0715 | -1.32 (inactive) | 1.36 | 1.31 | 0.53 | 1.42 | 0.573 | 0.593 | 1.45 | -2.61 | 0.6 | 0.861 | -0.227 | -0.12 | 0.534 | -0.327 | 1.49 | 1.49 |
| CC1(C)[C@@H]2CC(C(O)C3C=CC4C(=O)N(c5ccccc5)C(=O)C4N3Nc3ccccc3F)=C[C@@H]1C2 (stereo not given in full) | 1.4 | 0.26 | 0.471 | -1.75 (inactive) | 1.34 | 1.31 | 0.4 | 1.31 | 0.122 | 0.603 | 1.4 | -3.15 | 0.501 | 1.18 | -0.229 | 0.164 | 0.0639 | -0.256 | 1.34 | 1.12 |
| COC(=O)[C@@]1(Cc2ccc(F)cc2)[C@H]2c3cc(C(=O)N4CCCC4)n(Cc4ccccc4)c3C[C@H]2CN1C(=O)c1ccccc1 | 0.122 | 0.411 | 1.28 | -2.67 (inactive) | 0.674 | 0.376 | 0.231 | 0.761 | -0.401 | 0.628 | 1.07 | -2.41 | -0.253 | 1.98 | 0.666 | -0.0843 | -0.367 | -0.357 | 1.56 | 0.657 |
| CC(C)c1ccc(NN2C(C(O)c3ccccn3)C=CC3C(=O)N(c4ccccc4)C(=O)C32)cc1 (stereo not given) | 1.52 | 0.753 | 0.105 | -0.684 (inactive) | 1.53 | 1.31 | 0.69 | 1.33 | 0.454 | -0.75 | 1.51 | -0.112 | 0.581 | 1.11 | 0.214 | 0.145 | 0.04 | 1.7 | 1.34 | 0.964 |
| CN(C)C(=O)[C@@]1(CCS(=O)(=O)c2ccccc2)N=C(c2ccc(OCCCO)cc2)O[C@H]1c1ccccc1CN=[N+]=[N-] | 1.02 | 0.182 | 0.286 | -0.863 (inactive) | 1.41 | 1.36 | 0.27 | 0.922 | 0.52 | 0.69 | 1.42 | -1.28 | 0.446 | 1.42 | -0.335 | 0.063 | 0.108 | -0.274 | 1.09 | 1.06 |
| COC(=O)c1c(CC[C@@H](CO)NC(=O)N[C@@H](C)Cn2cc(C3(O)CCCC3)nn2)oc(C(C)=O)c1C(=O)OC | 0.513 | -0.196 | -0.206 | -1.45 (inactive) | 0.308 | -0.161 | 0.0477 | 0.104 | -0.217 | -0.338 | 0.467 | 0.884 | 0.0541 | -0.186 | -0.467 | -0.0758 | -0.0709 | -0.368 | 0.711 | 0.282 |
| COc1ccc([Si](C)(C)[C@@H]2[C@@H](CC(=O)N3Cc4ccccc4C[C@H]3CO)O[C@]3(C(=O)N(Cc4cccc(N5CCCCC5=O)c4)c4ccccc43)[C@H]2C)cc1 | 0.856 | -0.154 | -0.222 | -1.46 (inactive) | 0.689 | 1.2 | 0.968 | 1.33 | 1.17 | 0.435 | 1.09 | -3.47 | 0.709 | 0.836 | -0.219 | -0.0585 | 0.0557 | 0.228 | 1.11 | 1.9 |
| [N-]=[N+]=NCc1ccccc1[C@H]1OC(c2ccc(OCCCO)cc2)=N[C@@]1(Cc1ccccc1)C(N)=O | 1.51 | 1.19 | 0.947 | -0.312 (inactive) | 0.923 | 0.644 | -0.43 | 0.546 | -0.952 | 0.669 | 1.44 | -1.46 | -0.709 | 0.931 | 0.995 | 0.283 | -0.0576 | 0.654 | 1.76 | 2.54 |
| CCOC(=O)C1=CC[C@@H](c2ccccc2)N(S(=O)(=O)c2ccc(C)cc2)[C@H]1C=C(C)C | 0.625 | 0.367 | 0.688 | -0.925 (inactive) | 1.02 | 0.604 | 1.01 | 1.38 | 0.226 | 1.11 | 1.45 | -2.21 | 0.407 | 0.808 | -0.0374 | 0.055 | 0.199 | 1.06 | 0.647 | 0.162 |
| CCCN1C(=O)[C@@H]2Cc3c([nH]c4ccccc34)[C@@H](c3cccc(O)c3)N2C1=O | 0.292 | -0.0726 | -0.0794 | 1.08 (inactive) | 0.415 | 0.718 | 0.578 | 0.493 | 1.14 | 0.275 | 0.672 | -0.197 | 0.326 | 0.0779 | -0.346 | -0.176 | -0.221 | -0.0737 | -0.489 | 0.414 |
